Test results from PubChem BioAssay (Tox21).
Results filed as inconclusive are left out. Entries that show only a call come without a potency. Calls of active or inactive are those of the source. Unless noted, calls come from the whole dose curve; as a rule, active = well fitted curve in the direction sought with a large enough effect in the repeat runs; inconclusive = weak or mixed curves; inactive = no such curve, though single readings can be large; an effect the other way counts as inactive or inconclusive.

Columns and labels:
[1] = qHTS assay to identify small molecule agonists of the estrogen receptor alpha (ER-alpha) signaling pathway in the presence of an antagonist - cell viability counter screen (AID 1259386);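 note: cells exposed to compounds for 22 h at 37 °C before the viability read; nearly all actives have a fitted effect of over 30% in size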; note: potency is the fitted concentration of half-maximal effect
Summary of the method: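 Using estrogen-depleted VM7Luc4E2 cells, the 15-concentration compound series was applied together with 10.0nM ICI-182,780 and incubated 22hr at 37C/5% CO2. Cell viability was then scored by CellTiter-Fluor.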

[2] = biological target: Progesterone receptor (Homo sapiens) (UniProt P06401); assay: qHTS assay to identify small molecule agonists of the progesterone receptor (PR) signaling pathway (AID 1346784; calls by dose curve; note: nearly all actives have a fitted effect of over 30% in size)
Summary of the method: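 The screen uses PR-UAS-bla HEK 293T cells in charcoal-stripped serum (2%). Compounds are applied for 16 hr at 37C after a 6 hr pre-incubation, and reporter activity is detected with a FRET beta-lactamase substrate after 2 hr at room temperature.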

[3] = biological target: Progesterone receptor (Homo sapiens) (UniProt P06401); assay: qHTS assay to identify small molecule antagonists of the progesterone receptor (PR) signaling pathway (AID 1346795; active = well fitted inhibition curve with a large enough effect in the signal ratio in the repeat runs, not every such curve was filed as active; the % refers to the signal ratio; note: potency is the fitted concentration of half-maximal effect)
Summary of the method: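 After 6 hr plating at 37C in 2% stripped-serum medium, PR-UAS-bla HEK293T cells got compounds, then 1 nM R5020. Sixteen hours later, LiveBLAzer substrate was applied for 2 hr at room temperature and fluorescence was recorded.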

[4] = qHTS assay to identify small molecule agonists of the TGF-beta/Smad signaling pathway (AID 1346859; active = well fitted activation curve with a large enough effect in the signal ratio in the repeat runs, not every such curve was filed as active; the % refers to the signal ratio; note: series mostly up to about 77 µM)
Summary of the method: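 Dual-wavelength fluorescence (460/530 nm emission) quantified beta-lactamase expression under the Smad binding element in HEK 293T cells following 5 hr compound treatment at 37 C.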

[5] = biological target: Thyrotropin-releasing hormone receptor (Homo sapiens) (UniProt P34981); assay: qHTS assay to identify small molecule antagonists of the thyrotropin-releasing hormone receptor (TRHR) signaling pathway (AID 1346877; active = well fitted inhibition curve with a large enough effect in the repeat runs, not every such curve was filed as active; note: series mostly up to about 51 µM)
Summary of the method: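 Calcium signal in dye-loaded TRHR/HEK293 cells; compounds added 5 min before TRH (1 nM final); fluorescence monitored 3 min at 1 s steps.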

[6] = biological target: Thyrotropin-releasing hormone receptor (Homo sapiens) (UniProt P34981); assay: qHTS assay to identify small molecule agonists of the thyrotropin-releasing hormone receptor (TRHR) signaling pathway (AID 1346891; calls by dose curve;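 note: HEK293 cells expressing TRHR with calcium dye readout; series mostly up to about 58 µM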)
Summary of the method: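 Kinetic fluorescence (3 min, 1 s intervals) reported intracellular calcium after compound transfer onto TRHR-Hek293 cells pre-loaded with dye for 2 h at 37 °C.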

[7] = qHTS assay to identify small molecule antagonists of the progesterone receptor (PR) signaling pathway - cell viability counter screen (AID 1346798); note: series mostly up to about 92 µM; nearly all actives have a fitted effect of over 50% in size
Summary of the method: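 Viability was determined by ATP-based luminescence (CellTiter-Glo) in PR-UAS-bla HEK293T cells cultured in 2% charcoal-stripped serum and incubated 16 hr with compounds under R5020 stimulation.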

[8] = qHTS assay to identify small molecule antagonists of the TGF-beta/Smad signaling pathway - cell viability counter screen (AID 1346824); note: nearly all actives have a fitted effect of over 50% in size
Summary of the method: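 SBE-bla HEK 293T cells, incubated overnight, then compound plus 0.25 ng/mL TGF-beta1 (stock added) for 5 hr at 37 C. Viability was read in the same wells by CellTiter-Glo luminescence after 30 min at room temperature.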

[9] = qHTS assay to identify small molecule agonists of the TGF-beta/Smad signaling pathway - cell viability counter screen (AID 1346829); note: top concentration of the series differs between compounds; nearly all actives have a fitted effect of over 45% in size
Summary of the method: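 Cytotoxicity counter screen: CellTiter-Glo luminescence (30 min, room temperature) measured in the SBE-bla HEK 293T reporter wells after 5 hr compound treatment at 37 C and the 2 hr substrate step.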

[10] = qHTS assay to identify small molecule agonists of the progesterone receptor (PR) signaling pathway - cell viability counter screen (AID 1346799; calls by dose curve; note: nearly all actives have a fitted effect of over 45% in size)
Summary of the method: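 Viability was scored by ATP luminescence (CellTiter-Glo, 30 min, room temperature) in the same wells used for the reporter readout, after 16 hr compound exposure of PR-UAS-bla HEK293T cells.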

Chain of Thyrotropin-releasing hormone receptor (Homo sapiens) (P34981 whole entry, looked up): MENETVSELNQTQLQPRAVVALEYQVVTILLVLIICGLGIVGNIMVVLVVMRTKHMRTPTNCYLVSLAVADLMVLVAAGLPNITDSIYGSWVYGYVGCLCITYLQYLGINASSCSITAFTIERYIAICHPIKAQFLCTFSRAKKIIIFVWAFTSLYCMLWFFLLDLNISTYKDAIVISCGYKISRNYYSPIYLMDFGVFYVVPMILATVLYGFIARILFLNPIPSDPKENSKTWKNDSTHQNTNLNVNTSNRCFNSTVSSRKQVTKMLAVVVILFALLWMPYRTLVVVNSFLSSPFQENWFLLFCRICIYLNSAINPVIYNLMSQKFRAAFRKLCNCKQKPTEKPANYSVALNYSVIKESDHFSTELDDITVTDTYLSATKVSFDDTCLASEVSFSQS
Chain of Progesterone receptor (Homo sapiens) (P06401 whole entry, looked up): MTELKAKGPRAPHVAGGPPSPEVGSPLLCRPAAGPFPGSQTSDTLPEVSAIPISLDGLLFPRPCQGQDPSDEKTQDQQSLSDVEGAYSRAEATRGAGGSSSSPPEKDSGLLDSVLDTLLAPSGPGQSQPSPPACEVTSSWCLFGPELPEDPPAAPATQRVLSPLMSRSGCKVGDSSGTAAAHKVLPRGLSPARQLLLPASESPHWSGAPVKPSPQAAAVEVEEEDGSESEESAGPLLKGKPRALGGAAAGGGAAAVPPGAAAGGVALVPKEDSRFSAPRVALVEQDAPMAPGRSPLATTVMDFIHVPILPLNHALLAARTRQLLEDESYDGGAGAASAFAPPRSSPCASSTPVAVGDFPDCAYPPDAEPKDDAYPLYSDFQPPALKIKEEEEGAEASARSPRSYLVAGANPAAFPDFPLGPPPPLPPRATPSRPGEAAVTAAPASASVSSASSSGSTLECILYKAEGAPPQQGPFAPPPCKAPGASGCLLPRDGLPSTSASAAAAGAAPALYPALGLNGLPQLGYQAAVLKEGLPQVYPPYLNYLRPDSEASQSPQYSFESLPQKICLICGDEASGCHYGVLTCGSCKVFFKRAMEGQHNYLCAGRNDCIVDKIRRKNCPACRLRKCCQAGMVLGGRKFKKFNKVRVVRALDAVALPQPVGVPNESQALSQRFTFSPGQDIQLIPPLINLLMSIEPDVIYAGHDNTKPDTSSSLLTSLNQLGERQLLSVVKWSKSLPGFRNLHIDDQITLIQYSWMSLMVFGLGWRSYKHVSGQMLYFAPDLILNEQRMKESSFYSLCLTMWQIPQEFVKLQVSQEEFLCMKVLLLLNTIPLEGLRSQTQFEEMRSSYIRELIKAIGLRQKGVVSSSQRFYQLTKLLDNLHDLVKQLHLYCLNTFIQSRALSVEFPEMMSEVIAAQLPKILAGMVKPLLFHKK

SMILES	Potency [1]	Potency [2]	Potency [3]	Potency [4]	outcome [5]	outcome [6]	Potency [7]	outcome [8]	Potency [9]	Potency [10]
CCN(Cc1cccc(S(=O)(=O)O)c1)c1ccc(C(=C2C=CC(=[N+](CC)Cc3cccc(S(=O)(=O)O)c3)C=C2)c2ccccc2S(=O)(=O)[O-])cc1	17.3 µM (active)	inactive	inactive	inactive	inactive	inactive				
O=C1OC(=O)c2c(Br)c(Br)c(Br)c(Br)c21	inactive	inactive		inactive	inactive	inactive	inactive	inactive	inactive	
CC(=O)OCC1=C(C(=O)O)N2C(=O)[C@@H](NC(=O)CSc3ccncc3)[C@H]2SC1	inactive	inactive		inactive	inactive	inactive	inactive	inactive		inactive
CC(C)(C)C(O)/C=C/c1ccc2c(c1)OCO2 (stereo not drawn)	inactive	inactive	23.7 µM (active)	inactive		inactive	inactive	inactive	inactive	
CN(C)CC/C=C1\c2ccccc2Sc2ccc(Cl)cc21	inactive	inactive	21.1 µM (active)	inactive		inactive		inactive	inactive	
CC(=O)OCCC(C)CC(C)(C)C (stereo not drawn)	inactive	inactive		inactive			inactive	inactive	inactive	
C=C(C)C(=O)OCCC(F)(F)C(F)(F)C(F)(F)C(F)(F)C(F)(F)C(F)(F)F	inactive	inactive	inactive	inactive		inactive	inactive	inactive	inactive	
O=C(CCS)OCC(COC(=O)CCS)(COC(=O)CCS)COC(=O)CCS	inactive	inactive	inactive	inactive		inactive	inactive	inactive	inactive	
Cc1ccc(Cl)cc1N	inactive	inactive		inactive			inactive	inactive	inactive	inactive
Nc1nc2ccc(OC(F)(F)F)cc2s1	inactive	inactive		inactive			inactive	inactive	inactive	inactive
CC(C)(C)C1(CCc2ccc(Cl)cc2)CO1 (stereo not drawn)	inactive	inactive		inactive		inactive	inactive	inactive	inactive	inactive
CCCCC(CC)COS(=O)(=O)O (stereo not drawn)	inactive	inactive	inactive	inactive	inactive	inactive	inactive		inactive	
CCCCCCCC/C=C/C(=O)O	inactive	inactive		inactive		inactive	inactive	inactive	inactive	inactive
CCN(Cc1cccc(S(=O)(=O)O)c1)c1ccc(C(=C2C=CC(=[N+](CC)Cc3cccc(S(=O)(=O)O)c3)C=C2)c2ccc(O)cc2S(=O)(=O)[O-])cc1	16.6 µM (active)	inactive	inactive	inactive						
CC1=C2[C@@H]([C@H](C)CC[C@H]2/C=C(\C)C(=O)O)[C@H](O)C1	inactive	inactive		inactive			inactive	inactive	inactive	inactive
CC1=CC[C@@]23C[C@@H]1C(C)(C)[C@@H]2CC[C@H]3C	inactive	inactive	inactive	inactive	inactive	inactive	inactive		inactive	
COc1ccc(-n2nc(C(F)F)cc2-c2ccc(S(C)=O)cc2)cc1 (stereo not drawn)	inactive	inactive				inactive	inactive	inactive	inactive	inactive
CCOC(=O)N1CCC(Nc2ccc(Cl)cc2N)CC1	inactive	inactive		inactive	inactive	inactive	inactive	inactive	inactive	
C/C(C=O)=C\c1ccccc1	inactive	inactive	inactive	inactive		inactive	inactive	inactive	inactive	
C1=CCC2CC=CC2C1 (stereo not drawn)	inactive	inactive	inactive	inactive	inactive	inactive		inactive	inactive	inactive
O=C(NC(Cc1cc(=O)[nH]c2ccccc12)C(=O)O)c1ccc(Cl)cc1 (stereo not drawn)	inactive	inactive	inactive	inactive		inactive	inactive	inactive	inactive	
CCC1CCC(CCC(=O)O)C1 (stereo not drawn)	inactive	inactive		inactive	inactive	inactive	inactive	inactive	inactive	
O=C(NS(=O)(=O)/C=C/c1ccccc1)c1ccc(F)cc1Cl	inactive	inactive		inactive	inactive	inactive	inactive	inactive	inactive	
CN1C(CSCC(F)(F)F)Nc2cc(Cl)c(S(N)(=O)=O)cc2S1(=O)=O (stereo not drawn)	inactive	inactive	inactive	inactive				inactive	inactive	inactive
CC(=O)NNC(C)=O	inactive	inactive	inactive	inactive	inactive	inactive		inactive	inactive	
CC(C)N(C)C	inactive	inactive	inactive	inactive	inactive	inactive	inactive		inactive	
CCN(CC)c1cccc(O)c1	inactive	inactive			inactive	inactive	inactive	inactive	inactive	inactive

SMILES	Potency [1]	Potency [2]	Potency [3]	Potency [4]	outcome [5]	outcome [6]	Potency [7]	outcome [8]	Potency [9]	Potency [10]
CC(CO)(CO)C(=O)O	inactive	inactive		inactive			inactive	inactive	inactive	inactive
O=C1c2ccccc2C(=O)c2c(O)ccc(O)c21	inactive	inactive	inactive		inactive	inactive			inactive	inactive
Cc1ccccc1S(N)(=O)=O	inactive	inactive	inactive	inactive		inactive		inactive	inactive	inactive
Cc1ccc(S(=O)(=O)NC(=O)NC2CCCCC2)cc1	inactive	inactive	inactive	inactive	inactive	inactive		inactive	inactive	inactive
Cc1ccc2nc(N)[nH]c(=O)c2c1Sc1ccncc1	inactive	inactive		inactive		inactive	inactive	inactive	inactive	
O=C(/C=C/c1ccc([N+](=O)[O-])cc1)c1ccccc1	inactive	inactive					inactive	inactive	inactive	inactive
[Cl][Nd]([Cl])[Cl]	inactive	inactive		inactive	inactive	inactive	inactive	inactive	inactive	
Cc1ccc(Nc2c(F)cccc2Cl)c(CC(=O)O)c1	inactive	inactive		inactive	inactive	inactive		inactive	inactive	
CS(=O)(=O)c1ccc([C@@H](C[C@H]2CCC(=O)C2)C(=O)Nc2cnccn2)cc1Cl	inactive		inactive	inactive	inactive	inactive	inactive	inactive	inactive	inactive
COc1ccc(C)cc1	inactive		inactive	inactive			inactive	inactive	inactive	inactive
Oc1ccc2c(c1)Cc1ccccc1-2	inactive	inactive		inactive	inactive	inactive	inactive	inactive		
CCCCCCOC(=O)CCCCC	inactive		inactive	inactive	inactive	inactive	inactive	inactive	inactive	inactive
O=C(O)CCC(=O)OC[C@@H](NC(=O)C(Cl)Cl)[C@H](O)c1ccc([N+](=O)[O-])cc1	inactive		inactive	inactive	inactive	inactive	inactive	inactive	inactive	inactive
O=[N+]([O-])c1ccc2ncccc2c1	inactive		inactive	inactive	inactive	inactive	inactive	inactive	inactive	inactive
Cc1cc(CCCOc2c(C)cc(-c3noc(C(F)(F)F)n3)cc2C)on1	inactive	inactive		inactive	inactive	inactive		inactive	inactive	inactive
CCCCCCCC(=O)Oc1c(Br)cc(C#N)cc1Br	inactive	inactive		inactive	inactive	inactive		inactive	inactive	
COc1ccc(/C=C/C(=O)c2ccc(OC)cc2OC)cc1	inactive	inactive		inactive	inactive	inactive		inactive	inactive	
CC(C)(C(=O)c1cccnc1)c1cccnc1	inactive		inactive	inactive	inactive	inactive	inactive	inactive	inactive	inactive
CC1CCCC(=O)C1=O (stereo not drawn)	inactive		inactive	inactive			inactive	inactive	inactive	inactive
O=[N+]([O-])C1(Br)COCOC1	inactive		inactive	inactive	inactive	inactive	inactive	inactive	inactive	inactive
Nc1ccc(N=Nc2ccc(N)cc2)cc1	24.3 µM (active)		inactive	inactive		inactive	inactive	inactive	inactive	inactive
C[C@@H]1C[C@H]2[C@@H]3CCC4=CC(=O)C=C[C@]4(C)[C@@]3(F)[C@@H](O)C[C@]2(C)[C@@]1(O)C(=O)COP(=O)(O)O	inactive	inactive		inactive		inactive	inactive	inactive	inactive	
O=S(=O)(Cl)c1c(Cl)cccc1Cl	inactive		inactive	inactive	inactive	inactive	inactive	inactive	inactive	inactive
O=C(O)CCC(=O)c1ccc(-c2ccccc2)cc1	inactive	inactive						inactive	inactive	inactive
Nc1ccc(S(=O)(=O)NCc2ccccc2)cc1	inactive		inactive	inactive	inactive	inactive	inactive	inactive	inactive	inactive
CC(=O)C(C)=O	inactive	inactive		inactive				inactive	inactive	inactive
